Assay outcomes: PubChem BioAssay, National Center for Advancing Translational Sciences (NCATS)
DT40 TDP1 CPT = qHTS for Inhibitors of human tyrosyl-DNA phosphodiesterase 1 (TDP1): qHTS in cells in presence of CPT. Potency, µM (series often up to 46.2 µM), most hits filed as inhibitors. 420,000 compounds, 12% hits. chicken DT40 Tdp1-/-;hTDP1 cells + 20 nM CPT, ATP luminescence, 48 h; further: nearly all actives have a fitted effect of over 55% in size
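Chicken DT40 Tdp1-/- cells stably complemented with human TDP1 were seeded at 400 cells/well in medium containing 20 nM camptothecin, exposed to pin-transferred compounds, and grown at 37 °C for at least 48 hr. Viability was read as ATP luminescence.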
TDP1 cell noCPT = qHTS for Inhibitors of human tyrosyl-DNA phosphodiesterase 1 (TDP1): qHTS in cells in absence of CPT. DT40 Tdp1-/- hTDP1 cells, no CPT, ATP luminescence, 48 h. Potency, µM (series often up to 46.2 µM), usual class: inhibitors. 420,000 compounds, 15% hits; further: nearly all actives have a fitted effect of over 55% in size
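Growth kinetics read by CellTiter-Glo luminescence after ≥48 hr at 37 °C. Cells: DT40 Tdp1-/- stably carrying human TDP1, 400 per well, compound exposure in the absence of CPT (DMSO vehicle).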
IL-1B inflam inh = qHTS for Inhibitors of Inflammasome Signaling: IL-1-beta AlphaLISA Primary Screen | THP-1 LPS/ATP IL-1B secretion, AlphaLISA, 16 h; active compounds read low | activity change, % at 57.5 µM | 360,000 compounds, 4.7% hits | AID 743279, 2014; in the data active means activity change below about -50%; inconclusive means mostly about -30% to -49%
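Secreted IL-1B measured by AlphaLISA bead assay after 16 h compound exposure of THP-1 cells; compounds (final up to 57.5 uM) added 1 h before LPS (250 ng/mL) and ATP (1.25 mM) stimulation; lower signal means less secretion.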
VP16 counter = VP16 counterscreen qHTS for inhibitors of ROR gamma transcriptional activity | Drosophila S2 Gal4-VP16 UAS-luciferase, luminescence, 20 h | 310,000 compounds, 3.5% hits | Potency, µM (titrated, usually from 53.6 µM), most hits filed as inhibitors | AID 2546, 2010;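 further: Gal4-VP16 expression switched on by copper sulfate through the metallothionein promoter; nearly all actives have a fitted effect of over 50% in size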
LDHA inh = qHTS assay for inhibitors of human lactate dehydrogenase; L-lactate dehydrogenase A chain (Homo sapiens), P00338; purified LDHA, NADH/diaphorase-resazurin fluorescence; active compounds read low; activity change, % (values are at about 110 or 230 µM); 480,000 compounds, 0.15% hits; in the data active means activity change below about -30%; inconclusive means mostly about -25% to -30%
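Enzyme activity of human lactate dehydrogenase 5 (2 nM; 0.06 mM NADH, 0.2 mM pyruvate, 5 min, RT) is measured via a resazurin/diaphorase fluorescence readout of residual NADH.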
RORgamma inh = qHTS for inhibitors of ROR gamma transcriptional activity. AID 2551, 2010. Potency, µM (titrated, usually from 53.6 µM), hits mostly inhibitors. 310,000 compounds, 5.4% hits. Drosophila S2 Gal4-RORgamma UAS-luciferase reporter, 20 h. Nuclear receptor ROR-gamma (Mus musculus), P51450; further: nearly all actives have a fitted effect of over 60% in size
Target sequence (P51450 whole entry, looked up, the tested form may be a part): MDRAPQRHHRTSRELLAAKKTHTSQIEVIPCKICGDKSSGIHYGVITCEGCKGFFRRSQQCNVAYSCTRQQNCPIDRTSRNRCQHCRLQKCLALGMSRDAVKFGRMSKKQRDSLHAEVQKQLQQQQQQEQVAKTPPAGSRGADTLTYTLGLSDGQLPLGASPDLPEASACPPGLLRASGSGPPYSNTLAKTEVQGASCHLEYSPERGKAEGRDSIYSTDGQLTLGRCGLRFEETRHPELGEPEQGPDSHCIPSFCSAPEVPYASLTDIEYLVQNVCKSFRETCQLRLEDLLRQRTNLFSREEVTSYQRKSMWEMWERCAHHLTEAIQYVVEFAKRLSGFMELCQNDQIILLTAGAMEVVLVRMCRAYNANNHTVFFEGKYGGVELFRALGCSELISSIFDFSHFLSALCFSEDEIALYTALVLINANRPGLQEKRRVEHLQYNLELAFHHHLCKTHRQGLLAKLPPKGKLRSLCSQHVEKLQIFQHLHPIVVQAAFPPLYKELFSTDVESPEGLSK
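A Gal4/UAS one-hybrid system in insect cells: metallothionein-promoter Gal4–ROR gamma fusion plus Photinus luciferase reporter. Copper sulfate 700 uM final, 20 hr ambient incubation, luminescent detection after 10 min with reagent.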
A number is an active result; i = inactive; ? = inconclusive; nt = not tested or not shown; [ ] = another dose, or the depositor's remark. Hits are enriched below; roughly 18% of the tested compounds scored in any of these assays. Unless noted, the call rests on the fitted dose curve; in most records, active means well fitted curve in the direction sought with a large enough effect; inconclusive means small, poorly fitted or top-dose-only effect, or another doubt; inactive means no such curve, though single readings can be large; an effect the other way counts as inactive or inconclusive.

SMILES	DT40 TDP1 CPT	TDP1 cell noCPT	IL-1B inflam inh	VP16 counter	LDHA inh	RORgamma inh
Cc1ccc(C(=O)N/N=C/C2=Cc3ccccc3OC2C)cc1 (stereo unspecified)	?	14.6µM	i	?	i	3.16µM
Cc1nc(Nc2ccccc2)sc1C(=O)Nc1ccccc1	20.6µM	?	-65.3	i	i	?
CCOc1ccccc1C(=O)NC(C(=O)OCn1nnc2ccccc2c1=O)C(C)C (stereo unspecified)	?	25.9µM	i	nt	i	nt
O=C(COC(=O)c1c2c(nc3ccccc13)/C(=C\c1cccs1)CCC2)Nc1ccccc1	21µM	9.2µM	-55	?	i	?
CC12CCC(C(=NO)C1=NO)C2(C)C (stereo unspecified)	i	i	i	nt	i	nt
Cc1c(C(=O)Nc2ccccc2)sc2c1C(c1ccncc1)CC(=O)N2 (stereo unspecified)	nt	nt	nt	nt	i	nt
CC(C)NS(=O)(=O)c1cccc(C(=O)N2CCCC2c2ccc3c(c2)OCCO3)c1 (stereo unspecified)	nt	nt	nt	nt	i	nt
Cc1ccc(C(=O)N(CC(=O)NC2CCCCC2)c2ccccc2F)s1	i	i	i	i	i	i
Cc1cc(C)cc(NC(=S)NC2CC3CCCC(C2)N3C2CCCC2)c1 (stereo unspecified)	?	i	i	i	i	35.5µM
C[C@@]12CCC=C[C@H]1[C@H](c1ccc(F)c(/C=C/c3ccccc3)c1)N(Cc1ccccc1)C2=O	?	16.4µM	i	i	i	i
O=C(Nc1nc2ccccc2s1)c1ccc(Cl)s1	i	?	i	i	i	8.91µM
COc1ccc(C(=O)/C=C/c2cccc(O)c2)cc1	nt	nt	nt	nt	i	nt
COCCCNC(=O)/C(C#N)=C/c1c(N2CCN(c3ccc(OC)cc3)CC2)nc2c(C)cccn2c1=O	23.1µM	14.6µM	i	i	i	i
CCN(CC)c1ccc(/C=C2\CCC(/C=C(\C#N)C(=O)Nc3ccccc3F)=C2N2CCOCC2)cc1	6.5µM	2.3µM	i	i	i	i
Cc1ccc(C2CCCN2C(=O)Cn2nc(C)c3ccccc3c2=O)cc1 (stereo unspecified)	nt	nt	nt	nt	i	nt
COc1ccc(C(=O)Oc2cccc(C)c2C)cc1Br	nt	nt	nt	nt	i	nt
NC(=O)COC(=O)c1ccc(C2Nc3ccccc3S(=O)(=O)N2)cc1 (stereo unspecified)	nt	nt	nt	nt	i	nt
O=C(COC(=O)COc1ccc2c(c1)CCC2)NC1CCS(=O)(=O)C1 (stereo unspecified)	nt	nt	nt	nt	i	nt
COCCOC(=O)C(C#N)c1nc2ccccc2nc1N1CCN(c2ccccc2OC)CC1 (stereo unspecified)	nt	nt	nt	nt	i	nt
CCOC(=O)c1ccccc1NC(=O)COC(=O)c1ccc(OCC(=O)N2CCOCC2)c(OCC)c1	?	?	i	nt	i	nt
COC(=O)C(C(=O)OC)c1ccccc1NS(=O)(=O)c1ccc(C)cc1	i	i	i	nt	i	nt
CCOc1ccc(/C=C(\C#N)C(=O)c2ccc(C)cc2)cc1OC	nt	nt	nt	nt	i	nt
COc1ccc(-c2ccc(=O)n(CC(=O)Nc3ccc4c(c3)OCCO4)n2)cc1	?	i	i	?	i	11µM
COc1ccccc1CNC(=O)CCC1N=C2c3ccccc3N=C(SCC(=O)Nc3ccc(F)cc3)N2C1=O (stereo unspecified)	i	i	nt	nt	i	nt
Cc1ccccc1CNC(=O)CCNS(=O)(=O)c1c(C)[nH]c(C)c1C(=O)N1CCCCC1	nt	nt	nt	nt	i	nt
SMILES	DT40 TDP1 CPT	TDP1 cell noCPT	IL-1B inflam inh	VP16 counter	LDHA inh	RORgamma inh
Nc1ncnc2c1ccn2[C@H]1CN(Cc2ccc3c(c2)OCO3)C[C@@H](CO)O1	?	13µM	?	nt	i	nt
Cc1ccc(S(=O)(=O)Nc2ccccc2N2CCOCC2)cc1	20.6µM	?	i	i	i	i
O=c1c2sccc2nc(SCc2cc(=O)n3cc(Br)ccc3n2)n1Cc1ccccn1	21µM	21µM	-53	i	i	i
Cc1c(C(=O)OC(C)C)sc(N)c1C(=O)OC(C)C	i	?	-61	?	i	i
Cc1ccc(NC(=S)NCC2CCN(C(C)c3ccccc3)C2)cc1C (stereo unspecified)	23µM	16µM	i	?	i	8.9µM
CCOc1ccccc1CNC(=O)Cn1nc(C)c2nn(-c3ccc(Cl)cc3)c(C)c2c1=O	?	18µM	nt	nt	i	nt
Cc1ccc(CN2CCCn3nc(C(=O)NCC(C)c4ccccc4)cc3C2=O)cc1 (stereo unspecified)	?	16µM	nt	nt	i	nt
O=C(CC1C(=O)N(C2CCCCC2)c2nc3ccccc3n21)Nc1ccc(F)c(F)c1 (stereo unspecified)	nt	nt	nt	nt	i	nt
CCN(CC)S(=O)(=O)c1cc(NC(=O)c2ccccc2OCc2c(C)noc2C)ccc1C	16µM	16µM	i	nt	i	nt
CCN(CC)CCNC(=O)c1ccc(CN2CC(=O)N3CCCC3C2=O)cc1 (stereo unspecified)	nt	nt	nt	nt	i	nt
COc1ccc(C(=O)Nc2cc(-c3ccc(C)cc3)no2)cc1	i	?	i	i	i	3.16µM
CN(C)S(=O)(=O)c1cccc(NC(=O)c2ccncc2)c1	i	?	i	i	i	?
COc1cc(Cl)ccc1OC1(C)CCN(Cc2cccn2-c2nccs2)C1 (stereo unspecified)	12µM	21µM	i	nt	i	nt
O=[N+]([O-])c1cccc(COc2ccc(CN3CCOCC3)cc2)c1	?	16µM	i	nt	i	nt
O=C(OCC(=O)N(CCc1ccccc1)Cc1ccccc1)c1ccccc1O	18.4µM	?	i	nt	i	nt
CCOC(=O)/C(C#N)=C/c1c(Oc2cc(C)cc(C)c2)nc2ccccn2c1=O	i	i	i	?	i	i
CCOC(=O)C1CCCN(C(=O)Cc2ccc(C)cc2)C1 (stereo unspecified)	?	18.4µM	i	i	i	i
O=C1C2=CC[C@H]3C(=O)N(Cc4ccc5c(c4)OCO5)C(=O)[C@@H]3[C@@H]2[C@H](O)[C@@H]2O[C@H]12	nt	nt	nt	?	nt	4.5µM
COc1ccc(-c2c(C)c3ccc(O)c(CN4CCCC4)c3oc2=O)cc1	?	15µM	nt	nt	i	nt
CN(Cc1ccco1)C(=O)c1cn[nH]c1-c1ccc(Cl)cc1	nt	nt	nt	nt	i	nt
CCN(c1ccccc1)S(=O)(=O)c1cccc(C(=O)N(C)CCOc2ccccc2)c1	14.6µM	20.6µM	i	nt	i	nt
COc1cccc(CN=c2c([N+](=O)[O-])nn(-c3ccccc3C)n2O)c1	23µM	?	i	i	i	?
Cc1ccc(C)c(Cn2c(N3CCN(C/C=C/c4ccccc4)CC3)nc3c2c(=O)[nH]c(=O)n3C)c1	nt	nt	nt	nt	i	nt
CCn1cc(C(=O)OCC(=O)Nc2cccc(Cl)c2C)c(=O)c2ccc(C)nc21	i	i	nt	nt	i	nt
Cc1nc2c(ccc3nc(NC(=O)C4CC4)sc32)s1	?	?	?	i	i	i
N#Cc1c(-c2ccc(C(=O)c3ccc(O)cc3)cc2)no[n+]1[O-]	nt	nt	nt	nt	i	nt
